# Test results reported in PubChem BioAssay AID651899 (Broad Institute, 2012).
# Potency and affinity values are given separately. Active and inactive are the calls of the source. How the calls were made is not given here.
# Assay: HEK293 cell viability loss – plate reader, cherry-pick, cytotoxicity control, dose response (AID 651899);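 further: cells exposed to compound for 48 hours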
# Conditions: series mostly up to 26 µM; activity change, negative = cytotoxicity: at the top concentration
row,Structure (SMILES),"activity change, negative = cytotoxicity"
1,O=C(Nc1ccc(F)c(F)c1)C1CCN(S(=O)(=O)c2cccs2)CC1,-28.7% (inactive)
2,CC(Oc1cc2oc(=O)c3c(c2cc1Cl)CCC3)C(=O)NCc1cccnc1 (stereo unspecified),-5.88% (inactive)
3,CC(=O)c1ccc(N2CCN(C(=O)c3ccc4nc[nH]c4c3)CC2)cc1,39% (inactive)
4,O=C(O)CCS(=O)(=O)c1nc(-c2cccs2)cc(C(F)(F)F)n1,-3.98% (inactive)
5,CC(=O)c1ccc(C(=O)NC2CCCN(Cc3ccccc3F)C2)s1 (stereo unspecified),-8.2% (inactive)
6,Cc1ccccc1-n1c(SCC(=O)N(C)C2CCS(=O)(=O)C2)nc2ccccc2c1=O (stereo unspecified),10.8% (inactive)
7,O=C(O)CSc1ncnc2scc(-c3ccc(Br)cc3)c12,-12.5% (inactive)
8,O=C(N[C@H]1CC[C@@H](CCn2cc(-c3cccnc3)nn2)O[C@@H]1CO)c1ccccc1F,-2.93% (inactive)
9,COc1ccccc1-c1cc(C(F)(F)F)nc(S(=O)(=O)CCCC(=O)O)n1,-15.9% (inactive)
10,C=CCn1c(COc2ccccc2F)nnc1SCCN1C(=O)c2ccccc2C1=O,12.7% (inactive)
11,C=C(C)CSc1nc(N)c2c3c(sc2n1)CCC3,11.3% (inactive)
12,Cc1ccc(/C=C(\CCC(=O)O)c2nc3ccccc3s2)cc1[N+](=O)[O-],15.8% (inactive)
13,O=c1[nH]c(N2CCN(Cc3ccc4c(c3)OCO4)CC2)nc2c1CCCC2,17.7% (inactive)
14,O=C(c1ccccc1F)N1CC[C@@H]2[C@H]1c1cc(Br)ccc1N[C@@H]2CO,-6.71% (inactive)
15,Cc1cccc(C(=O)NC2CCN(CC(=O)Nc3ccccc3Cl)CC2)c1,-19.2% (inactive)
16,CCN(CC)CCNC(=O)c1cn(CC)c2ccc(S(=O)(=O)N3CCc4ccccc4C3)cc2c1=O,-10.8% (inactive)
17,O=C(c1ccncc1)N1CC[C@@H]2[C@H]1c1cc(Br)ccc1N[C@@H]2CO,2.88% (inactive)
18,O=C(CSc1nncs1)N1c2ccccc2Sc2ccccc21,-12.5% (inactive)

row,Structure (SMILES),"activity change, negative = cytotoxicity"
1,CCC(Sc1nc2ccsc2c(=O)n1Cc1ccc(C(=O)O)cc1)C(=O)Nc1cccc(OC)c1 (stereo unspecified),60% (inactive)
2,CC1Cc2nc(SCC(=O)N3CCOCC3)n(-c3ccccc3)c(=O)c2S1 (stereo unspecified),-5.73% (inactive)
3,NC(=O)c1ccc(Oc2cccc3cccnc23)c([N+](=O)[O-])c1,22.6% (inactive)
4,Nn1c(SC/C=C/c2ccccc2)nnc1-c1cccnc1,-7.17% (inactive)
5,O=C(c1cccc(F)c1)N1CC[C@@H]2[C@H](CO)Nc3ccc(-c4cccc(F)c4)cc3[C@@H]21,17.2% (inactive)
6,CC(C)n1c(N2CCN(C(=O)c3cccs3)CC2)nc2ccccc21,12.8% (inactive)
7,CCOC(=O)c1ccc2c(c1)nc(SCc1cn3ccsc3n1)n2CC,1.73% (inactive)
8,COc1ccc(NC(=O)c2cnc(C)cn2)cc1-n1cnnn1,-0.893% (inactive)
9,CN1CCN(c2ncnc3c2[nH]c2ccc(F)cc23)CC1,13.6% (inactive)
10,O=C(C1CCCN(S(=O)(=O)c2cccnc2)C1)N1CCn2c1nc1ccccc12 (stereo unspecified),-4.71% (inactive)
11,COc1ccc(C2c3c(oc4ccc(Cl)cc4c3=O)C(=O)N2CCN2CCOCC2)cc1 (stereo unspecified),0.468% (inactive)
12,CCC(CO)Oc1cc(NC(=O)c2cccc(F)c2)c2ncn(C(C)C)c2c1 (stereo unspecified),8.15% (inactive)
13,C[C@@H]1CN([C@H](C)CO)C(=O)c2cc(C#Cc3cccnc3)cnc2O[C@H]1CN(C)S(C)(=O)=O,9.57% (inactive)
14,COCCNC(=O)C[C@H]1CC[C@@H]2[C@H](COc3ccc(NC(=O)Nc4cccc(F)c4)cc3C(=O)N2C)O1,11.2% [at 23.5 µM] (inactive)
15,CCC(CO)[n+]1c(C)cc(/C=C2\Sc3ccccc3N2Cc2ccccc2)cc1C (stereo unspecified),-18.5% (inactive)
16,O=C(c1ccc(S(=O)(=O)Nc2ccccc2F)cc1)N1CCN(c2ccccc2O)CC1,-14.3% (inactive)
17,Cc1cc(C(=O)CSc2nncs2)c(C)n1-c1ccc2c(c1)OCO2,-23.3% (inactive)
18,COc1cccc(-c2ccc3c(c2)[C@H]2[C@H](CCN2C(=O)C2CCC2)[C@@H](CO)N3)c1,2.77% (inactive)
